# In the library only some 3.3% were active in any assay of this set; here they are far more common.
# AmpC detergent – qHTS Inhibitors of AmpC Beta-Lactamase (assay with detergent); P00811; AmpC hydrolysis of nitrocefin, absorbance 480 nm, 0.01% Triton; Potency, µM (series often up to 114 µM), for the others: at the top dose activity change, negative = inhibition, hits mostly inhibitors; hit rate 0.041% among 370,000;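 further: 0% = no-compound wells and -100% = no-enzyme wells; nearly all actives have a fitted effect of over 25% in size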
# Target sequence (P00811 whole entry, looked up): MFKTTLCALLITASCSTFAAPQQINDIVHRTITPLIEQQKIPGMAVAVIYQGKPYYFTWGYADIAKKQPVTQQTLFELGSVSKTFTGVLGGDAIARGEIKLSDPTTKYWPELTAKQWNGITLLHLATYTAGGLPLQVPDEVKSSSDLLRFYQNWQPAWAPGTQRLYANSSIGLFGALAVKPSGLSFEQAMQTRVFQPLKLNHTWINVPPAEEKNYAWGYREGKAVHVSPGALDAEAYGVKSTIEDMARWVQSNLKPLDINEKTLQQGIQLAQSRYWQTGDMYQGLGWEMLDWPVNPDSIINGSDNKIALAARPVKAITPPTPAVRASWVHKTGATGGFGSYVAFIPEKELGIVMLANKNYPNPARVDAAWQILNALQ
#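 AmpC (5.3 nM in the dispensed reagent) in 20 mM phosphate pH 7.0 with 0.01% (detergent screen) or 0.0001% Triton X-100 was preincubated with compounds for 15 min at room temperature. Nitrocefin was then added from an 800 uM solution, and hydrolysis was followed at 480 nm.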
# Sm TGR inh – qHTS Assay for the Inhibitors of Schistosoma Mansoni Peroxiredoxins; Schistosoma mansoni thioredoxin glutathione reductase (TGR), Q962Y6; purified TGR, DTNB reduction, TNB absorbance 405 nm; Potency, µM (top dose mostly 114 µM), without a hit: at the top dose activity change, negative = inhibition, most hits filed as inhibitors; hit rate 3% among 360,000; AID 485364, 2010; further: nearly all actives have a fitted effect of over 60% in size
#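 Kinetic colorimetric format: TGR-catalysed, NADPH-driven DTNB reduction monitored via TNB absorbance. Enzyme dispensed at 20 nM; compound exposure 15 min at room temperature before reaction start.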
# AmpC inh no detg – qHTS Inhibitors of AmpC Beta-Lactamase (assay without detergent); P00811; AmpC nitrocefin hydrolysis, absorbance 480 nm, 0.0001% Triton; Potency, µM (series often up to 57.1 µM), for inactives: at the top dose activity change, negative = inhibition, usual class: inhibitors; hit rate 0.52% among 330,000; AID 485341, 2010;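 further: plate controls were no compound for no effect and no enzyme for full effect; nearly all actives have a fitted effect of over 20% in size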
#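 AmpC (5.3 nM in the dispensed reagent) in 20 mM phosphate pH 7.0 with 0.01% (detergent screen) or 0.0001% Triton X-100 was preincubated with compounds for 15 min at room temperature. Nitrocefin was then added from an 800 uM solution, and hydrolysis was followed at 480 nm.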
# An asterisk follows results filed as active; ? = inconclusive; . = no result shown; [ ] = dose if it differs, or a comment. The call rests on the fitted dose curve; in most records, active means well fitted curve in the direction sought with a large enough effect; inconclusive means small, poorly fitted or top-dose-only effect, or another doubt; inactive means no such curve, though single readings can be large; an effect the other way counts as inactive or inconclusive. Unless noted, on the % scale 0 is the no-effect control and ±100 the full control effect; potency means the concentration at half of the fitted maximal effect.
SMILES,AmpC detergent,Sm TGR inh,AmpC inh no detg
COc1ccc2c(c1)CC/C(=C\C=C\c1ccccc1)C2=O,-7%,45µM*,-58%
CCOC(=O)C1CCN(S(=O)(=O)c2ccc3c4c(cccc24)C(=O)N3CC)CC1,.,.,10%
CCOc1ccccc1NC(=O)Nc1cccc(S(N)(=O)=O)c1,8%,-1%,-19%
Cc1cc(C)c(S(=O)(=O)NCCSCc2ccco2)c(C)c1,-10%,13µM*,-43%
CNC(=S)Nc1ccc([N+](=O)[O-])c(C)c1,-12%,40µM*,-19%
S=c1c2c(nc3nc[nH]n13)CCC2,-8%,18µM*,-7%
CCCCCOC(=O)C1=C(C)NC(=O)NC1c1ccc2c(c1)OCO2 (stereo not given),?,4%,-13%
COc1ccc(Cl)cc1NC(=S)Nc1cccnc1,1%,13µM*,-10%[2.29 µM]
O=C(Nc1ccccc1)N(Cc1cccc(Cl)c1)c1ccccn1,11%,0%,.
COCCN1CCN(C(=O)c2ccc3oc(CCc4ccccc4)nc3c2)CC1,-6%,-26%,105%
NC(N)=NS(=O)(=O)c1ccc(NC(=S)NC(=O)c2ccc3c(c2)OCO3)cc1,-8%,?,-38%
CCOc1cc(C2C(C(=O)Nc3ccccc3)=C(C)Nc3ncnn32)cc(Br)c1O (stereo not given),1%,45µM*,.
COC(=O)C(Cc1ccccc1)NC(=O)CNC(=O)c1ccc(Br)o1 (stereo not given),-4%,-12%,-8%
COc1ccc(CN2CCN(Cc3ccco3)CC2)cc1,-9%,-16%,-12%
O=C(COC(=O)c1c2c(nc3ccccc13)/C(=C/c1ccco1)CC2)NC1CCCC1,-11%,5µM*,18µM*
COc1ccc(OC)c2sc(NNC(=O)COc3ccccc3)nc12,-3%,-7%,-23%
Oc1c(CN2CCN(c3ccccn3)CC2)cc(Cl)c2cccnc12,-10%,?,32%
CC(=O)c1csc(COc2ccc(Cl)cc2)n1,-2%,-8%,0%
N#C/C(=C\c1ccc(N2CCOCC2)o1)c1nc2ccccc2[nH]1,-13%,?,6%
Cc1ccc(CNC(=O)COC(=O)c2cccnc2Cl)cc1,.,.,-17%
O=[N+]([O-])c1ccc(Oc2ccc(OCc3ccccc3)cc2)nc1,-5%,-4%,-38%
CC(=O)Nc1ccc(OS(=O)(=O)c2c(C)cc(C)cc2C)cc1,?,-1%,19%
CC(Cc1c[nH]c2ccccc12)C(=O)NCc1ccco1 (stereo not given),-7%,-12%,-6%
O=C1CSC(=S)N1/N=C/c1cc(Br)ccc1O,-5%,7.9µM*,-48%
O=C(NCC1CCCO1)c1ccc(COc2ccc(F)cc2)o1 (stereo not given),-4%,35µM*,0%
SMILES,AmpC detergent,Sm TGR inh,AmpC inh no detg
CC(=O)C1=C(c2ccc(Cl)c(Cl)c2)N(C(C)=O)n2cnnc2S1,2%,10µM*,.
O=C1C=C(NNC(=O)c2ccccc2Br)CCC1,-8%,-2%,-17%
CCCN1C(=O)C(NC(C)=O)c2ccccc21 (stereo not given),-1%,6%,-15%
Cc1ccc(OCC(=O)NCCNC(=O)COc2ccc(C)cc2)cc1,3%,10%,46%
Cc1ccc(S(=O)(=O)NCc2ccco2)cc1C,0%,-20%,-25%
CCOc1ccc(NC(=O)Nc2ccon2)cc1,?,5%,-16%
O=C(NC(c1ccccc1)c1cc(Cl)c2cccnc2c1O)c1cccnc1 (stereo not given),-3%,-3%,-1%
COc1ccc(Cl)cc1NC(=O)c1c(NCc2ccc(C)o2)sc2c1CCCC2,-7%,28µM*,.
O=C(c1cc2c(s1)-c1ccccc1OC2)N1CCN(c2ccc(F)cc2)CC1,22%,24%,.
COc1cccc(N2CCN(Cc3ccco3)CC2)c1,-14%,-22%,-3%
FC(F)Sc1ccc(NC(=S)NC(c2ccccc2)c2ccccc2)cc1,10%,8%,18µM*
CC(CCc1ccccc1)NC(=O)Cn1c(=O)nc(-c2ccccc2)c2ccccc21 (stereo not given),0%,-2%,.
Cc1ccc2cc(CN(CC3CCCO3)C(=S)NCc3ccco3)c(=O)[nH]c2c1C (stereo not given),0%,-19%,105%
O=C(NCCCCNC(=O)c1ccc(Br)cc1)c1ccc(Br)cc1,0%,2%,-11%
Cc1ccc(NC(=O)C2=CC(c3ccc4c(c3)OCO4)=NS(=O)(=O)N2C)cc1,18%,7%,.
O=C1S/C(=C\c2cccs2)C(=O)N1c1ccc(O)cc1,-2%,0%,-55%
COc1cccc(N(C(=O)CCl)C(C(=O)NCCc2ccccc2)c2cccs2)c1 (stereo not given),-10%,10µM*,-17%
S=c1[nH]nc(Cn2cnc3ccccc32)n1-c1ccccc1,-2%,-10%,-15%
CC(C)C(NC(=O)c1ccc(C(C)(C)C)cc1)C(=O)N1CCC(C(N)=O)CC1 (stereo not given),?,-6%,84%
COc1ccc(/C=N\Nc2ccccc2[N+](=O)[O-])c(C(=O)O)c1OC,-5%,-3%,-6%
CCC(=O)Nc1cc(C)c(NC(=O)c2ccco2)cn1,0%,5%,-16%
O=C1CCCN1CC(=O)N1CCCC(N2CCN(c3cccc(Cl)c3)CC2)C1 (stereo not given),4%,0%,33%
COc1ccc(N=C2NC(=O)/C(=C/C=C/c3ccccc3)S2)cc1,3%,-6%,-16%
Clc1ccc(-n2nnc(-c3cccnc3Cl)n2)cn1,7%,?,-18%
Cc1ccc(NC(=O)CCCCCN2C(=O)[C@@H]3Cc4ccccc4CN3C2=O)c(C)c1,2%,2%,70%
Cc1cc(O)c(C(C[N+](=O)[O-])c2ccc(Cl)cc2)c(=O)o1 (stereo not given),1%,?,-20%
COc1ccc(CNC(=O)C(=O)NCC(c2cccs2)S(=O)(=O)c2ccc(F)cc2)cc1 (stereo not given),0%,-30%,.
COc1ccc(C[C@H]2CN3C(=NC[C@@H]3Cc3ccccc3)N2CCNC(=O)c2ccc(C)c(Br)c2)cc1,9%,11µM*,47%
COC(=O)c1ccc(N2C(=O)CC(N(C)CCc3ccc(OC)c(OC)c3)C2=O)cc1 (stereo not given),-3%,22µM*,71%
